Most compounds without a hit are left out; they make up all but 3.9% or so of the library.
HIF activator = HIF pathway transcriptional activation | U2OS HRE-luciferase reporter, luminescence; normalized: DMSO 0%, desferrioxamine 100% | activation, % at 7.5 µM (by protocol) | hit rate 0.32% among 300,000 | AID 1910;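 active = mean activation of at least 10% of the iron chelator positive control signal, with at least half of replicates also reaching 10%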
Yeast superoxide = yeast age-related superoxide inhibition as caloric restriction mimetic | S. cerevisiae aged cells, superoxide DHE fluorescence; active compounds read low | superoxide response (% of plate mean), % at 10 µM | hit rate 0.18% among 330,000;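 active = superoxide response under a set limit, about three screen SD below normal, cut at about 65% in these data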;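 also: yeast aged for seven days with compound at 30 °C before DHE staining; 100% = average MFI of all compound-treated wells on the plate with controls excluded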
PLCb3 inh = blocks human PLC-beta3 enzyme activity; Purified PLC-beta3, fluorogenic substrate, fluorescence; inhibition, % at 12.2 µM; hit rate 0.18% among 370,000; Q01970; AID 720704;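 also: 0% = median of compound wells on plate and 100% = full blocker control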
Target sequence (Q01970 whole entry, looked up): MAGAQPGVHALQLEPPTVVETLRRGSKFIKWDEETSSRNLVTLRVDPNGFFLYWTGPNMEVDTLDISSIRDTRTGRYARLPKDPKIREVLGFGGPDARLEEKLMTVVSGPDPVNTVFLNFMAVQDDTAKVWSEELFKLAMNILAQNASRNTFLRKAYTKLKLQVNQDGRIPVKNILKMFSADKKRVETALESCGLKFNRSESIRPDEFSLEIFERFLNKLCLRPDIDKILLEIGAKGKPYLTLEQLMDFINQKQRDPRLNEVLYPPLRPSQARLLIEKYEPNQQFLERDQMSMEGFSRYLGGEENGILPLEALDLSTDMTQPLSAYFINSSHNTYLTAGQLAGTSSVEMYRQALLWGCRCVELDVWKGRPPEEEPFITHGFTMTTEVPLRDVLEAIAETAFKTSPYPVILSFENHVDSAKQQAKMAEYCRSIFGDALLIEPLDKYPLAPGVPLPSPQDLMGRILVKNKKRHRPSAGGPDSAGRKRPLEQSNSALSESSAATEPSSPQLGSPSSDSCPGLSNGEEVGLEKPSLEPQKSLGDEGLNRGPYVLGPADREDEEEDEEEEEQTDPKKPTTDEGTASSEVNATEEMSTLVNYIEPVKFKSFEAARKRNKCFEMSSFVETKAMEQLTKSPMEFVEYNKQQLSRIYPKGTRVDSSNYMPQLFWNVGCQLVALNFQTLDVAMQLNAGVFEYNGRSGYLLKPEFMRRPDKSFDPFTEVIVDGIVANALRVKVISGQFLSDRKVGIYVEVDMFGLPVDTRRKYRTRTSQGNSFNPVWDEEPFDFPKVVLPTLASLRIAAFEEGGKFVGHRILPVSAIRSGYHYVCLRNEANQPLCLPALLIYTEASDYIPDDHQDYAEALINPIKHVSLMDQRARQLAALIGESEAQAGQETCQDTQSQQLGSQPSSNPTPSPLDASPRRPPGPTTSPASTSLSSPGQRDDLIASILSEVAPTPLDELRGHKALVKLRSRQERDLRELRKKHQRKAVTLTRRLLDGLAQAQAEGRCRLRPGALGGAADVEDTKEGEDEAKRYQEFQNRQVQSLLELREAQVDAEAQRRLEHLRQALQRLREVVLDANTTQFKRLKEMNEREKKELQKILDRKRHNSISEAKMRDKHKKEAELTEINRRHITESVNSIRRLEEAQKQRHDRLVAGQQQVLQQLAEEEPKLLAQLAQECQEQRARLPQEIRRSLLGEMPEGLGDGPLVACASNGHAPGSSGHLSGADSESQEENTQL
PLCg1 inh = inhibitors of human phospholipase C gamma1; purified PLC-gamma1, fluorogenic substrate, fluorescence; inhibition, % at 12.2 µM; hit rate 0.84% among 370,000; AID 720700; in the data active = inhibition above about 9.5%
AHR act = activates the human aryl hydrocarbon receptor; P35869; AHR-responsive luciferase reporter cells, luminescence; activation, % at 5 µM; hit rate 2.5% among 320,000; AID 2796; in the data active = activation above about 47%;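 also: 0% = vehicle wells and 100% = reference agonist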
HGIII-sPLA2 inh = Inhibits HGIII-sPLA2 liposome hydrolysis, primary screen; Q9NZ20; hit rate 0.56% among 370,000; QFRET BODIPY PC-A2 liposome hydrolysis, fluorescence; inhibition, % at 12.2 µM;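 active = inhibition above mean plus 3 SD of compounds lying within the high and low control bounds, cut at about 19% in these data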;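 also: 0% = median of test compound wells and 100% = no enzyme DMSO wells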
PLCgamma1 ctr = PLC-gamma1 inhibition, counter-screen for PLC-beta3 hits; purified PLC-gamma1, fluorogenic substrate, fluorescence; shares compounds with PLCg1 inh; hit rate 3.1% among 3,300; inhibition, % at 12.3 µM; in the data active = inhibition above about 9.5%
PLCbeta3 conf = confirmation of human PLC-beta3 inhibitors; inhibition, % at 12.3 µM; shares compounds with PLCg1 inh; hit rate 1% among 3,300; purified PLC-beta3, fluorogenic substrate fluorescence
* = called active by the depositor; nt = no result given. Rule as the data show it, unless noted: active = inhibition above about 11%; inactive = the rest.

SMILES | HIF activator | Yeast superoxide | PLCb3 inh | PLCg1 inh | AHR act | HGIII-sPLA2 inh | PLCgamma1 ctr | PLCbeta3 conf
COc1nc(OC)nc(N2CCC(C(=O)NCc3cccc(OC)c3OC)CC2)n1 | nt | nt | 3 | 3 | nt | 2 | nt | nt
COC(=O)C1CCN(C(=O)CSc2nc3nc(C)cc(C)n3n2)CC1 | nt | nt | 1 | 0 | nt | 2 | nt | nt
COc1ccccc1N1CCN(C(c2cccs2)c2nnnn2C2CCCC2)CC1 (stereo not given) | 0 | 126 | 2 | 9.9* | -1 | 1 | 1 | 1
CCCCCCCC(=O)N[C@H]1CC[C@@]23CCCN2C(=O)CCC[C@H]3[C@H]1C | nt | nt | 4 | 5 | nt | 0 | nt | nt
O=C(Nc1nc(OCC(F)(F)F)cnc1/C=C\c1ccccc1)c1ccccc1 | nt | nt | -5 | -4 | nt | 3 | nt | nt
CC(C)CN1CCC(CN2C(=S)NC[C@@H]2Cc2ccccc2)CC1 | nt | nt | 0 | 0 | nt | 6 | nt | nt
CCOC(=O)[C@]12CCCCC/C=C\1N(CCc1ccc(Cl)cc1)C(=O)[C@H]2CC(=O)NCc1cccs1 | nt | nt | 2 | 2 | nt | -12 | nt | nt
Cc1ccccc1C(=O)Nc1cc(C(F)(F)F)ccc1-n1cncn1 | nt | 79 | -5 | -1 | 13 | 4 | nt | nt
COC(=O)c1ccc(C)c(NC(=O)Cn2cnc3ccccc3c2=O)c1 | 0 | 90 | 11* | 9 | 1 | 5 | -9 | -7
Cc1ccc(S(=O)(=O)N2CCN(Cc3ccccc3)CC2)c(C)c1N(C)S(=O)(=O)c1ccccc1 | 0 | 99 | 0 | 4 | 0 | -7 | nt | nt
COc1ccccc1C/C(N)=N/O | 204* | 99 | 11* | 1 | 2 | 2 | 2 | -75
Cc1ccc(CS(=O)Cc2ccc(C(=O)N3CCN(c4ccc(F)cc4)CC3)o2)cc1 (stereo not given) | 0 | 90 | -9 | 12* | 3 | 9 | -9 | -9
CC(C)C1S/C(=N/N=C/c2cccs2)NC1=O (stereo not given) | 0 | 112 | 11 | 13* | 7 | -4 | -2 | -3
CCOc1ccc(CCNC(=O)CCn2cccc2)cc1OCC | 0 | 109 | 5 | 11* | 0 | -3 | -3 | 2
O=C(Nc1nnc(-c2ccc(Br)cc2)o1)C1=COCCO1 | 0 | 96 | -7 | 7 | 4 | -1 | nt | nt
COc1ccc(NC(=S)Nc2ccc(C)c(Cl)c2)cc1OC | 5 | 86 | -9 | -3 | 5 | 1 | nt | nt
Cc1ccccc1NS(=O)(=O)c1ccc2c(c1)CCC(=O)N2 | nt | nt | 5 | 13* | nt | 1 | -5 | -3
O=C(Nc1ccc(N=Nc2ccccc2)cc1)c1cccc(Cl)c1 | 0 | 101 | 8 | 12* | -5 | 3 | 2 | 3
O=C(c1ccccc1NS(=O)(=O)c1ccc(Br)s1)N1CCCC1 | -1 | 82 | 11* | 9 | 1 | 4 | -5 | -2
N/C(=N\OC(=O)c1ccc(Cl)cc1Cl)c1cccnc1 | 1 | 108 | 3 | -1 | 27 | -2 | nt | nt
Nc1nc(=O)n([C@@H]2CS[C@H](CO)O2)cc1F | nt | nt | 14* | 14* | nt | 13 | -1 | -1
COc1ccc(N/N=C(\C#N)C(=N)SCc2ccccc2)cc1 | 4 | nt | 2 | 9.6* | nt | 3 | 6 | 2
CC(=O)N1CCC(N(C(=O)Nc2ccc(C)c(C)c2)C2CCCC2)CC1 | 0 | 104 | 12* | 4 | -1 | 10 | -8 | -13
COC(=O)c1sc(C(F)(F)F)c(-c2ccccc2)c1S(=O)(=O)N1CCOCC1 | nt | nt | -6 | 2 | nt | 3 | nt | nt
O=C1OCc2cc(NS(=O)(=O)c3cccs3)ccc21 | 1 | 115 | -1 | 10* | 0 | -3 | -2 | -6
SMILES | HIF activator | Yeast superoxide | PLCb3 inh | PLCg1 inh | AHR act | HGIII-sPLA2 inh | PLCgamma1 ctr | PLCbeta3 conf
CC1(C(=O)NC2CCCCCCC2)CCC(=O)N1Cc1ccco1 (stereo not given) | -1 | 91 | 0 | 9.8* | -1 | 3 | -9 | -3
CC(C)(CO)NS(=O)(=O)c1ccc2c(c1)Cc1cc(S(=O)(=O)NC(C)(C)CO)ccc1-2 | -1 | 92 | -4 | 0 | 0 | -23 | nt | nt
O=C(Oc1ccc(/C=N/NC(=O)c2ccccc2O)cc1)c1ccccc1 | 0 | 107 | -19 | -16 | 3 | -5 | nt | nt
CCCn1c(N)c(N(CCOC)C(=O)c2ccc([N+](=O)[O-])c(C)c2)c(=O)[nH]c1=O | 0 | 99 | -2 | 9.6* | 0 | 11 | -4 | -1
O=C(CSc1nc2c(c(C(F)(F)F)n1)CCc1ccccc1-2)NCc1ccc(F)cc1 | 0 | 105 | 13* | 13* | 2 | 6 | -8 | -2
Nc1ccc(S(=O)(=O)NN=CC=Cc2ccccc2[N+](=O)[O-])cc1 | nt | nt | -1 | -1 | nt | 0 | nt | nt
COc1cccc2c1cc1c(=O)n(CC(=O)N3CCCC3)nc(C)n12 | nt | nt | -252 | -170 | nt | 6 | nt | nt
N#CC1(NC(=O)CSc2nc3ccccc3s2)CCCCC1 | nt | 107 | 4 | 12* | 8 | -14 | -2 | 5
COC(=O)C[C@H]1C=C[C@@H](C(C(=O)OC)C(=O)OC)CN1C(C)=O | nt | nt | 0 | 31* | nt | 9 | 6 | 1
O=C1CCC[C@H]2C[C@H](NCc3cccc(Cl)c3)CC[C@]23CCCN13 | nt | nt | 4 | 2 | nt | 0 | nt | nt
COc1ccc(/C=C/C(=O)O)cc1S(=O)(=O)N1CCc2ccccc2C1 | 0 | 107 | -1 | 4 | 4 | -3 | nt | nt
CCn1c(SCC(=O)Nc2cccc(OC)c2)nc2c(c1=O)SCC2 | 0 | 83 | -4 | -2 | 2 | -5 | nt | nt
Nc1nc(-c2ccco2)nn1C(=O)c1ccc(Cl)cc1 | 0 | 100 | 5 | 9.8* | 2 | 9 | -6 | -9
CCN(CC)S(=O)(=O)c1ccc(C)c(C(=O)Oc2cccc(-c3cnc4ccccc4n3)c2)c1 | 1 | 110 | 1 | -1 | -3 | -1 | nt | nt
CCc1ccccc1NC(=O)CN1CCN(C(=O)CCC(=O)N2CCC(c3ccccc3)=N2)CC1 | nt | 94 | -1 | 13* | 0 | -7 | -3 | -4
Cc1cc(/C=C(\C#N)C(=O)Nc2ccc(Cl)cc2)c(C)n1-c1ccc(N2CCOCC2)c([N+](=O)[O-])c1 | 0 | 101 | 7 | 14* | 0 | 0 | 3 | 4
